Drawing on PubChem BioAssay (NCATS), this text covers Potency and outcome for 33 compounds.

Molecules are shown by their SMILES. Records with an inconclusive call do not appear. Active and inactive are the calls of the source. The call rests on the fitted dose curve; in most records, active means well fitted curve in the direction sought with a large enough effect; inconclusive means small, poorly fitted or top-dose-only effect, or another doubt; inactive means no such curve, though single readings can be large; an effect the other way counts as inactive or inconclusive.

Experiment [1] concerns the target Glutathione peroxidase 1 (Homo sapiens) (UniProt P07203). Nature of the experiment: Primary qHTS Assay for Inhibitors of Recombinant Selenoprotein Glutathione Peroxidase 1 (GPX1) (AID 1845191). Further: nearly all actives have a fitted effect of over 65% in size. An outline of the steps:
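10 nM GPX1 + cpd, 30 min RT; start w/ 1 mM GSH, 0.5 mM cumene hydroperoxide, 0.5 mM NADPH, 100 nM GR, 0.01% BSA; buffer 50 mM Tris-HCl pH 7.5, 2 mM EDTA, 150 mM NaCl; Fl 340/450, 0 & 15 min.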
(In qHTS, concentration-response curves come from the screen itself.)

The target of experiment [2] is Phospholipid hydroperoxide glutathione peroxidase GPX4 (Homo sapiens) (UniProt P36969). Nature of the experiment: Primary qHTS Assay for Inhibitors of Recombinant Selenoprotein Glutathione Peroxidase 4 (GPX4) (AID 1845192). Further: nearly all actives have a fitted effect of over 65% in size. Further: potency means the concentration at half of the fitted maximal effect. The method in brief:
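NADPH consumption, followed by fluorescence at 340/450 nm between 0 and 15 min, reports GPX4 activity via coupled glutathione reductase (100 nM). Enzyme 200 nM was pre-exposed to compound 30 min; 0.5 mM cumene hydroperoxide and 1 mM GSH served as substrates.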

Experiment [3] deals with Luciferin 4-monooxygenase (Photinus pyralis) (UniProt P08659). The experiment in a line: Primary firefly luciferase (FLuc) qHTS assay for identification of artifact compounds. (AID 1845220). Further: nearly all actives have a fitted effect of over 60% in size. The method in brief: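 Cell-free, 1536-well qHTS. Buffer pH 7.6 with 0.01% Tween-20 and 0.05% BSA; 10 uM D-luciferin, 10 uM ATP; 10 nM P. pyralis luciferase; luminescence after 5 min.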

Experiment [4] can be described thus: Primary fluorescence-based thiol-reactive (MSTI) qHTS assay for identification of artifact compounds. (AID 1845221).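 Further: series mostly up to about 54 µM; thiol-reactive compounds lower the probe fluorescence signal; nearly all actives have a fitted effect of over 65% in size.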 The method in brief: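 A multi-concentration qHTS design tested compounds against 4 uM MSTI, pH 7.4 phosphate-buffered saline. Plates were protected from light for 1 h at room temperature before imaging fluorescence.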
A short description of experiment [5]: Primary redox qHTS assay for identification of artifact compounds. (AID 1845223). The method in brief:
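Amplex Red (25 uM) and HRP (250 mU/mL) in HBSS, with compounds for 15 min, then 250 uM DTT for 30 min, room temperature, dark. Fluorescence 525/598 nm read; normalized to DMSO and 10 uM DA3003; Hill fit.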

For experiment [6], the system named is Nanoluciferase (engineered Oplophorus gracilirostris luciferase). Nature of the experiment: Primary Nanoluciferase (NLuc) qHTS assay for identification of artifact compounds. (AID 1845222). Further: series mostly up to about 54 µM. The method in brief: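 Compounds are pinned into diluted (1:55) conditioned medium of NLuc-expressing S16 cells and held 15 min at room temperature protected from light. Nano-Glo substrate follows, and luminescence is read 5 min later.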

Sequence of Phospholipid hydroperoxide glutathione peroxidase GPX4 (Homo sapiens) (P36969 whole entry, looked up): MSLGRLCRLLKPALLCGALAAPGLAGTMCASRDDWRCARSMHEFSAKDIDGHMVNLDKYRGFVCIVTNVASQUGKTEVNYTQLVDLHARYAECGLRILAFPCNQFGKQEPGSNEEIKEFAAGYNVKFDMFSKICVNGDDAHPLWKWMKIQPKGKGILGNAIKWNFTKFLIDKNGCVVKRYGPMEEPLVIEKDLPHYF
Sequence of Glutathione peroxidase 1 (Homo sapiens) (P07203 whole entry, looked up): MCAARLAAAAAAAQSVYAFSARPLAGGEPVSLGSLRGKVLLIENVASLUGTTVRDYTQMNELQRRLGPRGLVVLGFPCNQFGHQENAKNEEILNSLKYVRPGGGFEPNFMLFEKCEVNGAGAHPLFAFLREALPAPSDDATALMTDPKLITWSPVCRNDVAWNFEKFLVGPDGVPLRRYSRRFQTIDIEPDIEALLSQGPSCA

For the compound `Oc1ccccc1`, the Potency result in experiment [1] and in experiment [2] was “inactive” throughout.
For the compound `O=C(CCC1CCN(Cc2ccccc2)CC1)c1ccc2c(c1)NCCCC2`, the Potency result in experiment [1], in experiment [2], in experiment [3] and in experiment [4] was “inactive” each time. In addition, the compound was classed as inactive in experiment [5].
As for `CC(=O)Oc1ccc(C2(c3ccc(OC(C)=O)cc3)Oc3ccccc3NC2=O)cc1`, the Potency result in experiment [1], in experiment [2], in experiment [3], in experiment [4] and in experiment [6] was “inactive” throughout. Further, in experiment [5], the compound was classed as inactive.
As to `O=C(OCC(O)CO)c1ccccc1Nc1ccnc2c(C(F)(F)F)cccc12` (centres undefined), the Potency entry in experiment [1] and in experiment [2] was “inactive” throughout.
Consider `CC(C(=O)O)c1ccc(/C=C2\CCCCC2=O)cc1` (centres undefined), for which the Potency result in experiment [1], in experiment [2], in experiment [4] and in experiment [6] was “inactive” throughout. Moreover, the call in experiment [5] was inactive.
With `O=C(C1CCCCC1)N1CC(=O)N2CCCc3ccccc3C2C1` (centres undefined), the Potency entry in experiment [1] and in experiment [2] was “inactive” throughout.
For `CCN(CC)CC(=O)Nc1c(C)cccc1C(=O)OC`, the Potency result in experiment [1] and in experiment [2] was “inactive” in each case.
For the compound `CCCC(=O)O[C@]1(C(=O)CCl)[C@@H](C)C[C@H]2[C@@H]3CCC4=CC(=O)C=C[C@]4(C)[C@@]3(F)C(=O)C[C@@]21C`, the Potency result in experiment [1] and in experiment [2] was “inactive” throughout.
As to `CC[N+]1(CC)CCC(=C(c2ccccc2)c2ccccc2)C1C` (centres undefined), the Potency result in experiment [1], in experiment [2], in experiment [3], in experiment [4] and in experiment [6] was “inactive” in each case. In experiment [5], the outcome was inactive.
Regarding `CC(C)(C)c1nnc(NS(=O)(=O)c2ccccc2)s1`, the Potency entry in experiment [1], in experiment [2], in experiment [3] and in experiment [4] was “inactive” each time. In addition, in experiment [5], the outcome was inactive.
As for `C[C@@H](C1=C(CCN(C)C)Cc2ccccc21)c1ccccn1`, the Potency result in experiment [1] and in experiment [2] was “inactive” throughout.
As to `OC(CCCN1CCCCC1)(c1ccccc1)c1ccccc1`, the Potency entry in experiment [1] and in experiment [2] was “inactive” in each case.
For the compound `C=CC[N+]1([C@H]2C[C@H]3[C@@H]4CC[C@H]5C[C@H](OC(C)=O)[C@@H](N6CCCCC6)C[C@]5(C)[C@H]4CC[C@]3(C)[C@H]2OC(=O)CC)CCCCC1`, the Potency entry in experiment [1], in experiment [2] and in experiment [4] was “inactive” in each case.
Take `CC(=O)N(c1onc(C)c1C)S(=O)(=O)c1ccc(N)cc1`: the Potency entry in experiment [1] and in experiment [2] was “inactive” throughout.
Regarding `COc1cc(C(=O)OC(COCCC(C)C)CN2CCOCC2)cc(OC)c1OC` (centres undefined), the Potency entry in experiment [1], in experiment [2], in experiment [3] and in experiment [4] was “inactive” throughout. Further, the compound was classed as inactive in experiment [5].
As to `CN(C)C(=O)CNC(=O)Cc1ccccc1`, the Potency entry in experiment [1], in experiment [2], in experiment [3] and in experiment [4] was “inactive” in each case. The result in experiment [5] was inactive.
Regarding `O=C(c1ccccc1)c1ccccc1`, the Potency result in experiment [1] and in experiment [2] was “inactive” throughout.
For `Cc1cccc(N(C)C(=S)Oc2ccc3c(c2)CCC3)c1`, the Potency entry in experiment [1], in experiment [2], in experiment [3] and in experiment [4] was “inactive” each time. Moreover, the compound was classed as inactive in experiment [5].
For the compound `CCOC(=O)O[C@]1(C(=O)OCCl)CC[C@H]2[C@@H]3CCC4=CC(=O)C=C[C@]4(C)[C@H]3[C@@H](O)C[C@@]21C`, the Potency entry in experiment [1] and in experiment [2] was “inactive” in each case.
On to `Cc1ccccc1C(=O)N1CC/C(=N\OS(=O)(=O)O)c2ccc(Cl)cc21`, for which the Potency result in experiment [1], in experiment [2], in experiment [3] and in experiment [4] was “inactive” throughout. In experiment [5], the call was inactive.
For `Brc1ccc([C@H]2CN3CCSC3=N2)cc1`, the Potency result in experiment [1], in experiment [2], in experiment [3], in experiment [4] and in experiment [6] was “inactive” in each case. Further, the outcome in experiment [5] was inactive.
Take `CCN1C(=O)c2ccccc2C1Nc1ccc(OCCN2CCCCC2)cc1` (centres undefined): the Potency entry in experiment [1], in experiment [2], in experiment [3], in experiment [4] and in experiment [6] was “inactive” throughout. Moreover, the compound was called inactive in experiment [5].
For `CN1CCC(N(Cc2cccs2)c2ccccc2)CC1`, the Potency result in experiment [1], in experiment [2], in experiment [3], in experiment [4] and in experiment [6] was “inactive” in each case. Moreover, the result in experiment [5] was inactive.
Turning to `O=C(O)[C@@H](O)[C@H](O)[C@H](O)[C@@H](O)C(=O)O`, the Potency result in experiment [1] and in experiment [2] was “inactive” in each case.
On to `O=C1NC(c2ccccc2)(c2ccccc2)C(=O)N1COP(=O)(O)O`, for which the Potency result in experiment [1] and in experiment [2] was “inactive” each time.
As for `CC(=O)Nc1ccc(S(=O)(=O)Nc2cc(C)on2)cc1`, the Potency result in experiment [1] and in experiment [2] was “inactive” in each case.
With `C=CCOc1cc(Cl)ccc1C(=O)NCCN(CC)CC`, the Potency result in experiment [1], in experiment [2], in experiment [3], in experiment [4] and in experiment [6] was “inactive” in each case. Moreover, the outcome in experiment [5] was inactive.
On to `CCCCNc1ccc(C(=O)OCCN(CC)CC)cc1`, for which the Potency entry in experiment [1], in experiment [2], in experiment [3] and in experiment [4] was “inactive” each time. In addition, the compound was called inactive in experiment [5].
Consider `OC1(c2ccc(Cl)c(C(F)(F)F)c2)CCN(CCCC(c2ccc(F)cc2)c2ccc(F)cc2)CC1`, for which the Potency result in experiment [1], in experiment [2] and in experiment [4] was “inactive” throughout. The compound was called inactive in experiment [5].
Regarding `O=C(NN1CCCC1)NS(=O)(=O)c1ccc(Cl)cc1`, the Potency result in experiment [1], in experiment [2], in experiment [4] and in experiment [6] was “inactive” throughout. The outcome in experiment [5] was inactive.
For the compound `O=C(CCCCCCCCC#CI)Oc1ccccc1`, the Potency entry in experiment [1], in experiment [2] and in experiment [4] was “inactive” throughout. Besides, the call in experiment [5] was inactive.
In the case of `CC1CC(=O)NN=C1c1ccc(NCC(C)(C)NCC(O)COc2cc(Cl)ccc2C#N)cc1` (centres undefined), the Potency entry in experiment [3] is “inactive”. Moreover, in experiment [5], the call was inactive.
Consider `CCCCCOc1ccc(C2SC(=O)NC2=O)cc1OCC` (centres undefined), for which the Potency in experiment [2] is 22.4 µM (active). In addition, the Potency entry in experiment [4] and in experiment [6] was “inactive” each time. Also, in experiment [5], the compound was classed as inactive.
